Shown are actives, neighbours in structure and some others; about 2.4% of the full set was active somewhere.
D2 PAM-1 – human D2 receptor positive allosteric modulation; P14416; DiscoveRx D2 beta-arrestin cells, luminescence, 90 min; 100% = 57 uM dopamine signal; potentiation, % (concentration not given with the values); actives 0.23% (n = 360,000); AID 624464; in the data active = potentiation above about 50%; inconclusive = mostly about 30% to 49%
Target sequence (P14416 whole entry, looked up): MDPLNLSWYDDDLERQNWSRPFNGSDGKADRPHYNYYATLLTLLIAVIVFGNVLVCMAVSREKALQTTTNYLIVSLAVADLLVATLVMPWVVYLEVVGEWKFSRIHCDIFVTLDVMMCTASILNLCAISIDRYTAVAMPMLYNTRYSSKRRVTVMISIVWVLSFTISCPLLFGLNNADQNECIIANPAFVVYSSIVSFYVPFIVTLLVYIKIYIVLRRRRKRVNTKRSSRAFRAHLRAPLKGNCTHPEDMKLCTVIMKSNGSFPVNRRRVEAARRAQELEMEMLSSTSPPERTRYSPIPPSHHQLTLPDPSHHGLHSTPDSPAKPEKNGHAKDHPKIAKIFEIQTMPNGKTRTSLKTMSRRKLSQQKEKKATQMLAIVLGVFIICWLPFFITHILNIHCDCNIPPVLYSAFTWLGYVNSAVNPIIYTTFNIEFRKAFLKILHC
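D2 cells co-treated with compound plus 50 nM dopamine (EC20) for 90 min at 37 deg C to detect potentiation. Beta-arrestin recruitment was read as enzyme-fragment luminescence after 1 h at ambient temperature. Full response was set by 57 uM dopamine.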
D2 antag – D2 dopamine receptor (human) antagonism; P14416; HEK293 TREx D2 cells, calcium flux, dopamine EC80; inhibition, % at 10 µM; actives 2% (n = 340,000); AID 485344; in the data active = inhibition above about 30%; inactive = below that, where a call was filed; note: 0% is about no effect
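Measurement of antagonist activity uses fluorescent calcium dye in inducible HEK293 T-REx D2 cells: 10 s baseline, compound addition with 180 s read, EC80 dopamine addition with a further 180 s read.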
D2 PAM-2 – positive allosteric modulators of human D2 dopamine receptor; actives 0.34% (n = 340,000); HEK293 T-REx D2, calcium flux, EC20 dopamine potentiation; P14416; potentiation, % at 10 µM;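 active = potentiation over 3 SD above the plate norm, cut at about 30% in these data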; note: 0% is about no effect
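Using a no-wash calcium dye in inducible, force-coupled HEK293 Trex cells expressing D2, we tracked fluorescence each second for 180 s after compound, then for 180 s after EC20 dopamine to detect augmented signalling.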
D2 ag-1 – agonists of human D2 dopamine receptor; HEK293 T-REx D2 cells, calcium flux agonist mode; activation, % at 2 µM; actives 0.53% (n = 340,000);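 active = activation over 3 SD above normal in the single-dose calcium agonist read, cut at about 30% in these data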; note: 0% is about no effect
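Calcium-flux readout, 1 cycle/sec over 180 s following compound pin transfer, in inducible HEK293 Trex D2 cells (force-coupled); dopamine controls included. Positive calcium responses during this window marked compounds as potential agonists.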
D2 ag-2 – agonists of human D2 dopamine receptor (beta-arrestin). P14416. DiscoveRx PathHunter D2 beta-arrestin, luminescence, 90 min; 100% = 57 uM dopamine signal. activation, % (concentration not given with the values). actives 0.084% (n = 360,000); in the data active = activation above about 40%; inconclusive = between about 15% and that limit
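DiscoveRx PathHunter D2 beta-arrestin cells (2,100/well) attached overnight, then compound-stimulated 90 min at 37 C in HBSS/10 mM HEPES/0.1% Tween-20 buffer; beta-galactosidase complementation read by luminescence after 1 h at ambient temperature. Dopamine 57 uM final (EC100) as control.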
An asterisk follows results filed as active; ? = inconclusive; · = no result shown.

SMILES	D2 PAM-1	D2 antag	D2 PAM-2	D2 ag-1	D2 ag-2
C=C(C)c1cccc(C(C)(C)NC(=O)NCc2ccncc2)c1	-5	35*	7	2	2
COc1ccc(OC)c(S(=O)(=O)NCc2cn3c(C)csc3n2)c1	-13	·	-20	·	-3
CCC1C(=O)N=C(SCC(=O)Nc2cccc3ccccc23)NC1=O (centres undefined)	4	6	-9	0	-1
Cc1nc2ccccc2n1/N=C/c1ccc([N+](=O)[O-])s1	16	8	1	-1	2
CCOc1ccccc1N1C(=O)CC(N(O)c2ccccc2)C1=O (centres undefined)	4	-13	27	1	?
O=C(COC(=O)c1ccc(Sc2ccccc2)c([N+](=O)[O-])c1)NC1CCS(=O)(=O)C1 (centres undefined)	-12	32*	8	1	-1
CCCCN1C(=O)c2ccc(C(=O)N(C)CC(=O)Nc3ccc(OCC)c(OCC)c3)cc2C1=O	-13	·	·	·	-5
Cc1ccc(S(=O)(=O)N2CCC(C(=O)NCCc3ccccn3)CC2)cc1	-20	43*	-3	3	-3
CC(=O)O[C@]1(C(C)=O)CC[C@H]2[C@@H]3C=C(Cl)C4=CC(=O)[C@@H]5C[C@@H]5[C@]4(C)[C@H]3CC[C@@]21C	-5	40*	6	1	-3
CN(C)S(=O)(=O)c1cc(NC(=O)CSc2ncc(C(F)(F)F)cc2Cl)ccc1Cl	-8	6	5	0	-4
O=C(Nc1ccsc1C(=O)NC1CCCCC1)c1ccccc1	-12	31*	2	-1	0
CCOC(=O)c1c(NC(=O)Cn2c(=O)oc3ccccc32)oc(C)c1C(C)=O	-12	31*	17	-1	6
CCOC(=O)c1ccc(NC(=O)CN2C(=O)NC3(CCCCCCC3)C2=O)cc1	1	38*	14	0	2
Cc1ccc(S(=O)(=O)N2CCC(C(=O)NC3CC3)CC2)cc1	-7	11	10	1	-3
O=c1c2nncn2c2cc(C(F)(F)F)ccc2n1CCNc1ncc(C(F)(F)F)cc1Cl	-2	-15	-4	-2	-5
N/C(=N\OC(=O)c1ccc2ccccc2c1)c1cccc([N+](=O)[O-])c1	108*	-5	9	0	?
N/C(Cc1cccc2ccccc12)=N\OC(=O)c1cccs1	-15	-17	0	9	-1
O=C(/C=C/Nc1ccccc1Br)c1ccccn1	22	-15	9	0	0
CSc1ccc2c(c1)C(N1CCN(C)CC1)Cc1ccccc1S2 (centres undefined)	-29	81*	-27	2	-4
O=C(COC(=O)C1C2CC3OC(=O)C1C3C2)Nc1ccccc1 (centres undefined)	-1	69*	7	-2	2
O=C1CCC[C@@H]2Cc3nc4ccccc4cc3[C@@H]3CCN1[C@H]23	-18	·	·	·	-3
CCC(=O)Nc1cc(C(=O)OC(C(=O)c2ccc(C)c(C)c2)c2ccccc2)ccc1C (centres undefined)	-15	-5	1	3	-4
CC[C@@H]1C(c2ccccc2)=NN(c2ccc(Br)cc2)[C@H]1C(=O)N1CCOC1=O	·	·	·	·	-1
COC(=O)c1sccc1NC(=O)C1CC(C)=C(C)CC1C(=O)O (centres undefined)	-3	-9	3	-1	0
Cc1cc(C)n2nnnc2n1	-8	38*	-7	1	-1
SMILES	D2 PAM-1	D2 antag	D2 PAM-2	D2 ag-1	D2 ag-2
Cn1c(SCc2ccccc2)nnc1-c1cnccn1	-1	37*	-2	0	-2
COc1ccc(CCNC(=S)NC2CCN(Cc3ccccc3)CC2)cc1OC	-13	32*	-37	0	-1
CCOc1ccc(CCNC(=O)Nc2cccc(OC)c2)cc1OCC	-2	9	6	-1	-1
CCN1CCN(CCOc2ccccc2-c2ccccc2)CC1	-4	87*	-23	0	-5
Cc1cccc(N2CCN(C(=O)c3noc4c3COc3ccc(C)cc3-4)CC2C)c1 (centres undefined)	-9	-7	10	0	-4
C/C(=N\NC(=O)c1nnn(-c2nonc2N)c1CN1CCCCC1)c1ccccc1O	-6	30*	-4	0	-6
